# Results: article PMC7862700, “An all-to-all approach to the identification of sequence-specific readers for epigenetic DNA modifications on cytosine”
# Experiments:
# Assay in all cases: DAPPL (digital affinity profiling via proximity ligation, sequencing); 10 mM Tris-HCl pH 7.5, 50 mM NaCl, 1 mM DTT, 4% glycerol, room temperature, 30 min; GST-TFs on glutathione beads, 16-mer random dsDNA library, 0.1% formaldehyde crosslink after washing; high values mean tight binding
# FLI1 = target: T1, FLI1 (Homo sapiens, UniProt Q01543 1-452); conditions: protein: recombinant; tags: N-terminal GST; dsDNA, one strand shown
# T1 sequence: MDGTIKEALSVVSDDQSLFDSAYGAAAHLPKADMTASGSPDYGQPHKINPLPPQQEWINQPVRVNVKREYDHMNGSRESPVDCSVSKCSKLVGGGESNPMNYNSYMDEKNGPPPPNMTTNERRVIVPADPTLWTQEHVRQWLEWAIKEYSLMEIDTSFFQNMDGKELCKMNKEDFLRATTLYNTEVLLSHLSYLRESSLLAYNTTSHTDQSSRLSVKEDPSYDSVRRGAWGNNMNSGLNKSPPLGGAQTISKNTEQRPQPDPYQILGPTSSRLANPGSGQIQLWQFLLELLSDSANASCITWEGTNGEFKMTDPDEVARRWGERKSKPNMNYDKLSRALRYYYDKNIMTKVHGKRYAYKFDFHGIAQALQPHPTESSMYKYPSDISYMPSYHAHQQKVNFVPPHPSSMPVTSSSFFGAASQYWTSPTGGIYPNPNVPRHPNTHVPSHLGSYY
# Outline: (§1)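 Sequencing on an Illumina NextSeq500 followed washing, crosslinking with 0.1% formaldehyde, proximity ligation (BsaI/T4 ligase, 1 h, 37 °C) and PCR amplification of pools that had been incubated for 30 min at room temperature with 200 nmole of a random double-stranded 16-mer DNA library in Tris/NaCl/DTT/glycerol buffer. Each pool held DNA-barcoded human transcription factors, expressed in yeast as GST fusions and captured on glutathione beads, plus a tag-only sample. Binding signal is a hexamer's read frequency for a factor divided by its frequency in the tag-only sample.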
# ELK1 = target: T2, ELK1 (Homo sapiens, UniProt P19419 1-428); conditions: protein: recombinant; tags: N-terminal GST; dsDNA, one strand shown
# T2 sequence: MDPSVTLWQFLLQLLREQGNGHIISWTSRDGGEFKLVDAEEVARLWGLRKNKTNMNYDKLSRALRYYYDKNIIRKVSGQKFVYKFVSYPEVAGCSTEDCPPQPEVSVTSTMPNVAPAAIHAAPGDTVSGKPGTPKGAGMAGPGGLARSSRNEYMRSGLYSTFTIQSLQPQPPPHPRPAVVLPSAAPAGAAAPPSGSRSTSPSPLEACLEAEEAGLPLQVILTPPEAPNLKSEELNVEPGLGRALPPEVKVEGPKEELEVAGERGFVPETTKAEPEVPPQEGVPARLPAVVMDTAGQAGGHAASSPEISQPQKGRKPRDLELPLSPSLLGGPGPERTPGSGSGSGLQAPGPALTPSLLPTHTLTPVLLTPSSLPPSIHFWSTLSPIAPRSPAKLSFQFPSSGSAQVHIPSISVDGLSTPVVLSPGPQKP
# Outline: as §1
# GABPA = target: T3, GABPA (Homo sapiens, UniProt Q06546 1-454); conditions: protein: recombinant; tags: N-terminal GST; dsDNA, one strand shown
# T3 sequence: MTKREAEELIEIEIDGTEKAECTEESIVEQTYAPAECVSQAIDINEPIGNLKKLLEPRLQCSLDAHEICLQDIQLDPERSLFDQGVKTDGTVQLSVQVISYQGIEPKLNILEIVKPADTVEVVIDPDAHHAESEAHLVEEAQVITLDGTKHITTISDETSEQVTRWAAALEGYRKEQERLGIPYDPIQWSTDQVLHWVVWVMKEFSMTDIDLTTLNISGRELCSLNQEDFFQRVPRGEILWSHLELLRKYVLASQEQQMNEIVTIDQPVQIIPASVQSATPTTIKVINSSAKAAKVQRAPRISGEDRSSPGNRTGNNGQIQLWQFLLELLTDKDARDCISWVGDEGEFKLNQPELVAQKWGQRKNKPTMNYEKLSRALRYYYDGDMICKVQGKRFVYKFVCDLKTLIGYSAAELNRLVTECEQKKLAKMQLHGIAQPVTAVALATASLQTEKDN
# Outline: as §1
# ERG = target: T4, ERG (Homo sapiens, UniProt P11308 1-479); conditions: protein: recombinant; tags: N-terminal GST; dsDNA, one strand shown
# T4 sequence: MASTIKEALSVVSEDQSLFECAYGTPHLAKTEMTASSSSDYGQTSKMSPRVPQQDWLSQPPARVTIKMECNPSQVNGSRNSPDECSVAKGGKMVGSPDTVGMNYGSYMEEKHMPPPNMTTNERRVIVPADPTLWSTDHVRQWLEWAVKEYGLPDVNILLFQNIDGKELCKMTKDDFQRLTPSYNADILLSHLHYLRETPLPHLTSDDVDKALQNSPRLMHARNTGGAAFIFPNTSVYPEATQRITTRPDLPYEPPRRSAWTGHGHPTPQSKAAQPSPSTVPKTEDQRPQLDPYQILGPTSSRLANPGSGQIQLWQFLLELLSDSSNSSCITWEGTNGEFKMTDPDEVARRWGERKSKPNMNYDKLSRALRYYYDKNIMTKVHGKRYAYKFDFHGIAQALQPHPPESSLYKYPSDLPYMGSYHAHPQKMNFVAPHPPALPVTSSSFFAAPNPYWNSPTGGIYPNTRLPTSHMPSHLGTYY
# Outline: as §1
# ELF1 = ELF1 (Homo sapiens, UniProt P32519 1-619); conditions: protein: recombinant; tags: N-terminal GST; dsDNA, one strand shown
# Outline: as §1
# EHF = target: T5, EHF (Homo sapiens, UniProt Q9NZC4 1-300); conditions: protein: recombinant; tags: N-terminal GST; dsDNA, one strand shown
# T5 sequence: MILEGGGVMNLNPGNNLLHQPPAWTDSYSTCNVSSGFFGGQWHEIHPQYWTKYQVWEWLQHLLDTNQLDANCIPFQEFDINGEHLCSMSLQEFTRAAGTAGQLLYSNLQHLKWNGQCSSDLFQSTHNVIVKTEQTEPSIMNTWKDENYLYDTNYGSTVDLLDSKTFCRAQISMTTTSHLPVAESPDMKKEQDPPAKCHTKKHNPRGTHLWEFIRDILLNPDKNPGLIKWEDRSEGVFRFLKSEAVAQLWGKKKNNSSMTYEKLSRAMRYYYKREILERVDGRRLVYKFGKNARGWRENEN
# Outline: as §1
# SPI1 = SPI1 (Homo sapiens, UniProt P17947 1-270); conditions: protein: recombinant; tags: N-terminal GST; dsDNA, one strand shown
# Outline: as §1
# SPIB = SPIB (Homo sapiens, UniProt Q01892 1-262); conditions: protein: recombinant; tags: N-terminal GST; dsDNA, one strand shown
# Outline: as §1
# ELK3 = target: T6, ELK3 (Homo sapiens, UniProt P41970 1-407); conditions: protein: recombinant; tags: N-terminal GST; dsDNA, one strand shown
# T6 sequence: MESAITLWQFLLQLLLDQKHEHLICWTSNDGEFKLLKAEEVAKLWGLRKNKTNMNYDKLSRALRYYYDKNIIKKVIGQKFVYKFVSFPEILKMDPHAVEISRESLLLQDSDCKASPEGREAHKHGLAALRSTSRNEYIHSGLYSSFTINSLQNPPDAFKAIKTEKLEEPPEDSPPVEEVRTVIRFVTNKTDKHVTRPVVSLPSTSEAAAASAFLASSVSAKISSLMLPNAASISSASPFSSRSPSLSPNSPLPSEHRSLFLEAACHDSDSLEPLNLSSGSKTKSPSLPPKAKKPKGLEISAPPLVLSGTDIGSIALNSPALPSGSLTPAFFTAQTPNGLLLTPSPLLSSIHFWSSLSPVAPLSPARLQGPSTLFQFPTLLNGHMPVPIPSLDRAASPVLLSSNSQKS
# Outline: as §1
# FEV = target: T7, FEV (Homo sapiens, UniProt Q99581 1-238); conditions: protein: recombinant; tags: N-terminal GST; dsDNA, one strand shown
# T7 sequence: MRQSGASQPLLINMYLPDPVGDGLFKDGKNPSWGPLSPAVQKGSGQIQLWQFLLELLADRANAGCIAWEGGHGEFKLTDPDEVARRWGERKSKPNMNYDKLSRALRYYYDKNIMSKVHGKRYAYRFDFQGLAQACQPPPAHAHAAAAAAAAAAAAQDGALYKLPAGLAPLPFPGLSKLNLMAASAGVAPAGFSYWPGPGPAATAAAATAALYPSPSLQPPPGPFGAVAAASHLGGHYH
# Outline: as §1
# ETV5 = ETV5 (Homo sapiens, UniProt P41161 1-510); conditions: protein: recombinant; tags: N-terminal GST; dsDNA, one strand shown
# Outline: as §1
# HSF1 = HSF1 (Homo sapiens, UniProt Q00613 1-529); conditions: protein: recombinant; tags: N-terminal GST; chain copies: 3; dsDNA, one strand shown
# Outline: as §1
# SPIC = target: T8, SPIC (Homo sapiens, UniProt Q8N5J4 1-248); conditions: protein: recombinant; tags: N-terminal GST; dsDNA, one strand shown
# T8 sequence: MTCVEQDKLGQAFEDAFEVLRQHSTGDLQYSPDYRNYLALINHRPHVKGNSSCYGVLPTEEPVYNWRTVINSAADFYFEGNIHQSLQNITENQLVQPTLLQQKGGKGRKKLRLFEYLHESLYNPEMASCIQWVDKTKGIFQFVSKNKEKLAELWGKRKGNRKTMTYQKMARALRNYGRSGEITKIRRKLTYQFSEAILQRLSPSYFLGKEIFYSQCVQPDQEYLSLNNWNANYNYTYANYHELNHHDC
# Outline: as §1
# ELF4 = ELF4 (Homo sapiens, UniProt Q99607 1-663); conditions: protein: recombinant; tags: N-terminal GST; dsDNA, one strand shown
# Outline: as §1
# ELK4 = target: T9, ELK4 (Homo sapiens, UniProt P28324-2 1-405); conditions: protein: recombinant; tags: N-terminal GST; dsDNA, one strand shown
# T9 sequence: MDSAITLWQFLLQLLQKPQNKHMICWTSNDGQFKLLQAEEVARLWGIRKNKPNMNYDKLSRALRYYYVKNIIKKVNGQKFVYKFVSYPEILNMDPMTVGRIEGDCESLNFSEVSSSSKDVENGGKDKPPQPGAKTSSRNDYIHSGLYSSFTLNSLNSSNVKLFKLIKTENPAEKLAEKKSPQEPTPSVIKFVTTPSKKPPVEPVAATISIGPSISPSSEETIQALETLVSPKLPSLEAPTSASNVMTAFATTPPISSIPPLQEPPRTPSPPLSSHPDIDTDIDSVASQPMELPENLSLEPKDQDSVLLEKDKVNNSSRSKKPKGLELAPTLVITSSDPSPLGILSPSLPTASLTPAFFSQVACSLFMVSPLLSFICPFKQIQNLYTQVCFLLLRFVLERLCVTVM
# Outline: as §1
# ETV2 = target: T10, ETV2 (Homo sapiens, UniProt O00321 1-342); conditions: protein: recombinant; tags: N-terminal GST; dsDNA, one strand shown
# T10 sequence: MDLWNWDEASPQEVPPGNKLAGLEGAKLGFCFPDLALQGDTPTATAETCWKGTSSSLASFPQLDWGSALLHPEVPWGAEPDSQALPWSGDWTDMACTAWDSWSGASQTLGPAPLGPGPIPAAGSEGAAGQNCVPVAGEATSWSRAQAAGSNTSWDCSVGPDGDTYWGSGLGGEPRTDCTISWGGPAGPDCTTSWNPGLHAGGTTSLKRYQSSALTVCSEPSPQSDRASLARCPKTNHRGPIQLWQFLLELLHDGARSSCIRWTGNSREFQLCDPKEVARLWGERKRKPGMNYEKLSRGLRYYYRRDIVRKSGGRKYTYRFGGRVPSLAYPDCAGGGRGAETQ
# Outline: as §1
# ELF3 = target: T11, ELF3 (Homo sapiens, UniProt P78545 1-371); conditions: protein: recombinant; tags: N-terminal GST; dsDNA, one strand shown
# T11 sequence: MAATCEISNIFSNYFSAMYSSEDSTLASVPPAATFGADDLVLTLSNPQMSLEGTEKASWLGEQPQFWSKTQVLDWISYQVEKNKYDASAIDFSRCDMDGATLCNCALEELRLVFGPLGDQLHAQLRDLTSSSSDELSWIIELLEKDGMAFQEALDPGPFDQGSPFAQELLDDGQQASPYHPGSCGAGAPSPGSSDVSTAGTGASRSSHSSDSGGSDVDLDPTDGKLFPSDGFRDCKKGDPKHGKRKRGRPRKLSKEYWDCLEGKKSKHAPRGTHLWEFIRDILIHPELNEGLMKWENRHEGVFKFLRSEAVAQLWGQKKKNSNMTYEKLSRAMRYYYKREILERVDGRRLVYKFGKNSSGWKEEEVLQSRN
# Outline: as §1
# CRX = CRX (Homo sapiens, UniProt O43186 1-299); conditions: protein: recombinant; tags: N-terminal GST; dsDNA, one strand shown
# Outline: as §1
# ETV1 = ETV1 (Homo sapiens, UniProt P50549 1-477); conditions: protein: recombinant; tags: N-terminal GST; dsDNA, one strand shown
# Outline: as §1
# Sequence of HSF1 (Q00613 whole entry): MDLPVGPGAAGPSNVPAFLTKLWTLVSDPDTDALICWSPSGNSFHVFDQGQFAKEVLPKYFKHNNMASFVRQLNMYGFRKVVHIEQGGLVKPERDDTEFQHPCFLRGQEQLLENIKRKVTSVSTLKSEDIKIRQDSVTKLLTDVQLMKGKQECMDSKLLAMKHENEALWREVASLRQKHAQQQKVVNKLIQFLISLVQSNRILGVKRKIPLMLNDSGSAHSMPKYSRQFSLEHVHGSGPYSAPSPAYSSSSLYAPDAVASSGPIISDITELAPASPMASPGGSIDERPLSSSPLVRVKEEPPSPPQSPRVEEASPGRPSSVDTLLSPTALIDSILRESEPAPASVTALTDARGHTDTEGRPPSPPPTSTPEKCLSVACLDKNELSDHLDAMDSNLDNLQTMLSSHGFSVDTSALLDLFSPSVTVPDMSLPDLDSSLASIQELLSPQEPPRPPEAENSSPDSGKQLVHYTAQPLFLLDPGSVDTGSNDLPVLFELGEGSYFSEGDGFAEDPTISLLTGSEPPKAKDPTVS
# Sequence of ETV5 (P41161 whole entry): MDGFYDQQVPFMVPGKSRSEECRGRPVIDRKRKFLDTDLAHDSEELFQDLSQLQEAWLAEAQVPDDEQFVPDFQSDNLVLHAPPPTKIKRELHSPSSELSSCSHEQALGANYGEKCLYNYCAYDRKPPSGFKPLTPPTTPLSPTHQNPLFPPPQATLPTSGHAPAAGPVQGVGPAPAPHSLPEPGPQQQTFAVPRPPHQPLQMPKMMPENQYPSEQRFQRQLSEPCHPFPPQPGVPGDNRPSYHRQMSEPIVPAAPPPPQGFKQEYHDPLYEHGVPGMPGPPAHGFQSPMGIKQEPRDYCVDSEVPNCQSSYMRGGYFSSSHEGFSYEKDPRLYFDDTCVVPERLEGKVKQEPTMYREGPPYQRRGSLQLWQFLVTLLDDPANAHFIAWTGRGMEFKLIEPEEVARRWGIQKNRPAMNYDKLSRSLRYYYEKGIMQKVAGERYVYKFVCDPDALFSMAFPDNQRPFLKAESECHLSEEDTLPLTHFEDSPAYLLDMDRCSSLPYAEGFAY
# Sequence of CRX (O43186 whole entry): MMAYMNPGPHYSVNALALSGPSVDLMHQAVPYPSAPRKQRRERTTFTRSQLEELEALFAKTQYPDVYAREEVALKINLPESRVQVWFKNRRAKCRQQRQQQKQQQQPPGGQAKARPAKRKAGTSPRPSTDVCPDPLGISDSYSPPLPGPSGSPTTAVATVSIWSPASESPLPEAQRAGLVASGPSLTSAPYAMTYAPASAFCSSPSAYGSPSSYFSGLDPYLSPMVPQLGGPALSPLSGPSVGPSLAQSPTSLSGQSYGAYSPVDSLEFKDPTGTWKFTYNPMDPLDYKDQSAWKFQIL
# Sequence of ELF4 (Q99607 whole entry): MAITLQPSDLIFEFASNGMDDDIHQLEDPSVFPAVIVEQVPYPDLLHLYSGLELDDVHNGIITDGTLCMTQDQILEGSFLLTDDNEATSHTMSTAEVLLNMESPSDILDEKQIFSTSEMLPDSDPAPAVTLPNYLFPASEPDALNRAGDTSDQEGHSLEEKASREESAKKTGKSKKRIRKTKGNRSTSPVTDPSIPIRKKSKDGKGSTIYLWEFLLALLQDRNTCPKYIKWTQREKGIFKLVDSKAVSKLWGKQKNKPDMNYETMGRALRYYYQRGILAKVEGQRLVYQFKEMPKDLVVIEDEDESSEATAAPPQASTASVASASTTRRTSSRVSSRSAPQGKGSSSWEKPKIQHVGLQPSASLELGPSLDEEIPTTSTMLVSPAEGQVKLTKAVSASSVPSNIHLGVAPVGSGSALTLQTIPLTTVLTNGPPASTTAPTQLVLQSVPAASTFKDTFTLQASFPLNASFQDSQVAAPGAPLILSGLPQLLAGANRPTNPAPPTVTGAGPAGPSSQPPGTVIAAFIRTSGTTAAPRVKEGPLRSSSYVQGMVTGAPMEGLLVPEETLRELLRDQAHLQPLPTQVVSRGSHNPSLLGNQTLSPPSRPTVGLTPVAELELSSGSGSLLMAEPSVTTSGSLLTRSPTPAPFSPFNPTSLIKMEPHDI
# Sequence of ETV1 (P50549 whole entry): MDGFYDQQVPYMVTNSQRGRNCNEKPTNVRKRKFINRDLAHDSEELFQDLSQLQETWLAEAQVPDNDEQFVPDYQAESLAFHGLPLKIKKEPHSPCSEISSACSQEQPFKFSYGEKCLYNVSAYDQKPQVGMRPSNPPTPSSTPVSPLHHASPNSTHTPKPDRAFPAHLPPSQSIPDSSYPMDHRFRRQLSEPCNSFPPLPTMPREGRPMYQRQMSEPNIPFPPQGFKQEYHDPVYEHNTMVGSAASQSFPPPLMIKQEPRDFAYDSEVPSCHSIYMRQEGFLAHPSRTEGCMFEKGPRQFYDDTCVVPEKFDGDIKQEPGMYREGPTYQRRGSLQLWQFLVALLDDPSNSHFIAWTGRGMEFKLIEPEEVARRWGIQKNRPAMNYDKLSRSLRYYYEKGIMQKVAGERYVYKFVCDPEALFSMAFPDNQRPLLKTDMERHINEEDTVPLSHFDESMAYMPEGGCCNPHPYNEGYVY
# Sequence of SPIB (Q01892 whole entry): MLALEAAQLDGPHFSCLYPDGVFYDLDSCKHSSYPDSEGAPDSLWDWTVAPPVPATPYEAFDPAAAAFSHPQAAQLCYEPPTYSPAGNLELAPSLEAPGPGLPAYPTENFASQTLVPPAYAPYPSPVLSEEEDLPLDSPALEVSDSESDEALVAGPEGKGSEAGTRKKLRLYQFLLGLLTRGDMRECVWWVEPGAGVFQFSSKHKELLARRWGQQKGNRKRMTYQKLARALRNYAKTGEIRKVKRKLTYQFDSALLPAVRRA
# Sequence of ELF1 (P32519 whole entry): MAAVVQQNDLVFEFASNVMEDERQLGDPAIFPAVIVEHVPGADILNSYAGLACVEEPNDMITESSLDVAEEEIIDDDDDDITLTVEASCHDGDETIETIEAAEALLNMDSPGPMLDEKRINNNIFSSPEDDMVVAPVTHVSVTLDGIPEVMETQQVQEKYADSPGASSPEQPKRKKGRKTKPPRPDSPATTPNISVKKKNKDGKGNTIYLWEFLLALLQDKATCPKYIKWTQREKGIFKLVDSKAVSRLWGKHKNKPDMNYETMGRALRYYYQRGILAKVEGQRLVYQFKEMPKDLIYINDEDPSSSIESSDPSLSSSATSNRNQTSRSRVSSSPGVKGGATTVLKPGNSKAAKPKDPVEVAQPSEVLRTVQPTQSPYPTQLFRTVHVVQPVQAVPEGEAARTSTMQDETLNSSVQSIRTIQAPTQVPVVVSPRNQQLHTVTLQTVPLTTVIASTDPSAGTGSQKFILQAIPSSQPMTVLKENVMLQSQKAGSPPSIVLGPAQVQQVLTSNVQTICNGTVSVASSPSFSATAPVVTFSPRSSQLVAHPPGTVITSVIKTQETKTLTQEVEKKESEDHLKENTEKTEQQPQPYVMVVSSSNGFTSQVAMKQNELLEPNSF
sequence,measurement,setting,value
GTCTTT,binding signal,FLI1,"1.28 fold enrichment (6-mer frequency, TF over GST control)"
same,binding signal,ELK1,"1.21 fold enrichment (6-mer frequency, TF over GST control)"
same,binding signal,GABPA,"1.35 fold enrichment (6-mer frequency, TF over GST control)"
same,binding signal,ERG,"1.15 fold enrichment (6-mer frequency, TF over GST control)"
same,binding signal,ELF1,"1.26 fold enrichment (6-mer frequency, TF over GST control)"
same,binding signal,EHF,"1.2 fold enrichment (6-mer frequency, TF over GST control)"
same,binding signal,SPI1,"1.38 fold enrichment (6-mer frequency, TF over GST control)"
same,binding signal,SPIB,"1.23 fold enrichment (6-mer frequency, TF over GST control)"
same,binding signal,ELK3,"1.34 fold enrichment (6-mer frequency, TF over GST control)"
same,binding signal,FEV,"1.14 fold enrichment (6-mer frequency, TF over GST control)"
same,binding signal,ETV5,"1.22 fold enrichment (6-mer frequency, TF over GST control)"
same,binding signal,HSF1,"1.22 fold enrichment (6-mer frequency, TF over GST control)"
same,binding signal,SPIC,"1.26 fold enrichment (6-mer frequency, TF over GST control)"
same,binding signal,ELF4,"1.22 fold enrichment (6-mer frequency, TF over GST control)"
same,binding signal,ELK4,"1.21 fold enrichment (6-mer frequency, TF over GST control)"
same,binding signal,ETV2,"1.12 fold enrichment (6-mer frequency, TF over GST control)"
same,binding signal,ELF3,"1.27 fold enrichment (6-mer frequency, TF over GST control)"
same,binding signal,CRX,"1.24 fold enrichment (6-mer frequency, TF over GST control)"
same,binding signal,ETV1,"1.13 fold enrichment (6-mer frequency, TF over GST control)"
